Laboratory results reported in the supplement of paper PMC12669032.

Tests used:
Assay in all cases: growth AUC relative to DMSO control (median of replicates) (fraction); higher = more growth (less inhibition), active = hit call of the paper
Conditions in all cases: 20 µM; 24 h;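 active = AUC reduced over 20% with Padj below 0.05 in at least 2 of 3 replicates; inactive = otherwise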
Coprococcus comes = tested on: Coprococcus comes
Procedure, shortened: (§1)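 Area under the growth curve was normalised to the plate median of solvent-only wells, or to row and column medians on the industrial chemical plate. Growth curves came from anaerobic gut bacterial monocultures in mGAM at 37 °C, seeded at OD600 0.05 with 20 µM compound (1% DMSO), and read at OD600 hourly for 24 h with the minimum OD set to 0. The value is the median of three biological replicates grown on separate days.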

Escherichia coli ED1a = tested on: Escherichia coli ED1a
Procedure, shortened: as §1

Escherichia coli IAI1 = tested on: Escherichia coli IAI1
Procedure, shortened: as §1

Eubacterium rectale = tested on: Eubacterium rectale
Procedure, shortened: as §1

[1] = tested on: Fusobacterium nucleatum subsp. animalis
Procedure, shortened: as §1

Lactobacillus gasseri = tested on: Lactobacillus gasseri
Procedure, shortened: as §1

Lactobacillus paracasei = tested on: Lactobacillus paracasei
Procedure, shortened: as §1

Odoribacter splanchnicus = tested on: Odoribacter splanchnicus
Procedure, shortened: as §1

[2] = tested on: Parabacteroides distasonis
Procedure, shortened: as §1

Parabacteroides merdae = tested on: Parabacteroides merdae
Procedure, shortened: as §1

Roseburia intestinalis = tested on: Roseburia intestinalis
Procedure, shortened: as §1

Streptococcus salivarius = tested on: Streptococcus salivarius
Procedure, shortened: as §1

Measured: growth AUC

N#CC(CCc1ccc(Cl)cc1)(Cn1cncn1)c1ccccc1 (configuration not stated)
inactive: Coprococcus comes 0.969 | Escherichia coli ED1a 1.03 | Escherichia coli IAI1 1.02 | Eubacterium rectale 1.07 | [1] 0.942 | Lactobacillus gasseri 0.904 | Lactobacillus paracasei 0.952 | Odoribacter splanchnicus 0.88 | Parabacteroides merdae 0.96 | Roseburia intestinalis 0.911 | Streptococcus salivarius 0.934
active: [2] 0.57

CCCSP(=S)(OCC)Oc1ccc(SC)cc1 (configuration not stated)
inactive: Coprococcus comes 1.04 | Escherichia coli ED1a 1.01 | Escherichia coli IAI1 0.959 | Eubacterium rectale 0.985 | [1] 1.07 | Lactobacillus gasseri 0.946 | Lactobacillus paracasei 1.02 | Odoribacter splanchnicus 1.07 | [2] 0.98 | Parabacteroides merdae 0.996 | Roseburia intestinalis 1.06 | Streptococcus salivarius 0.93

CCNc1nc(NCC)nc(SC)n1
inactive: Coprococcus comes 0.99 | Escherichia coli ED1a 1.02 | Escherichia coli IAI1 0.99 | Eubacterium rectale 1.02 | [1] 1.06 | Lactobacillus gasseri 1.13 | Lactobacillus paracasei 1.08 | Odoribacter splanchnicus 0.88 | [2] 1.01 | Parabacteroides merdae 1.04 | Roseburia intestinalis 1.08 | Streptococcus salivarius 0.978

N#Cc1nn(-c2c(Cl)cc(C(F)(F)F)cc2Cl)c(N)c1S(=O)(=O)C(F)(F)F
active: Streptococcus salivarius 0.548
inactive: Coprococcus comes 0.968 | Escherichia coli ED1a 1.04 | Escherichia coli IAI1 1.02 | Eubacterium rectale 0.945 | [1] 1.01 | Lactobacillus gasseri 1.01 | Lactobacillus paracasei 0.929 | Odoribacter splanchnicus 0.978 | [2] 0.904 | Parabacteroides merdae 0.97 | Roseburia intestinalis 0.965

Cc1nc(N(C)C=O)nc(OC(=O)N(C)C)c1C
inactive: Coprococcus comes 0.995 | Escherichia coli ED1a 0.975 | Escherichia coli IAI1 0.954 | Eubacterium rectale 1.03 | [1] 1.06 | Lactobacillus gasseri 0.976 | Lactobacillus paracasei 0.985 | Odoribacter splanchnicus 0.981 | [2] 1.04 | Parabacteroides merdae 0.982 | Roseburia intestinalis 0.964 | Streptococcus salivarius 0.999

CCC(C)(CC)c1cc(NC(=O)c2c(OC)cccc2OC)on1
inactive: Coprococcus comes 1.03 | Escherichia coli ED1a 1.01 | Escherichia coli IAI1 0.988 | Eubacterium rectale 0.986 | [1] 0.986 | Lactobacillus gasseri 0.932 | Lactobacillus paracasei 1.02 | Odoribacter splanchnicus 1.04 | [2] 1 | Parabacteroides merdae 0.939 | Roseburia intestinalis 0.963 | Streptococcus salivarius 0.979

CCCCCCCCCc1ccc(O)cc1
inactive: Coprococcus comes 0.989 | Escherichia coli ED1a 0.998 | Escherichia coli IAI1 1.01 | Eubacterium rectale 0.968 | [1] 0.989 | Lactobacillus gasseri 0.904 | Lactobacillus paracasei 1.01 | Odoribacter splanchnicus 0.841 | [2] 0.885 | Parabacteroides merdae 0.971 | Roseburia intestinalis 0.897 | Streptococcus salivarius 0.927

Cc1ccc(-c2c(Cl)nc(C#N)n2S(=O)(=O)N(C)C)cc1
active: [2] 0.551
inactive: Coprococcus comes 1.03 | Escherichia coli ED1a 0.944 | Escherichia coli IAI1 1.02 | Eubacterium rectale 0.992 | [1] 1.09 | Lactobacillus gasseri 1 | Lactobacillus paracasei 1.03 | Odoribacter splanchnicus 0.989 | Parabacteroides merdae 0.818 | Roseburia intestinalis 0.995 | Streptococcus salivarius 0.956

CCC(C)c1ccccc1OC(=O)NC (configuration not stated)
inactive: Coprococcus comes 1.01 | Escherichia coli ED1a 0.968 | Escherichia coli IAI1 0.974 | Eubacterium rectale 0.964 | [1] 0.998 | Lactobacillus gasseri 1.07 | Lactobacillus paracasei 0.918 | Odoribacter splanchnicus 1.08 | [2] 1.03 | Parabacteroides merdae 0.986 | Roseburia intestinalis 0.963 | Streptococcus salivarius 1.04

COP(=S)(OC)SCN1C(=O)c2ccccc2C1=O
inactive: Coprococcus comes 1 | Escherichia coli ED1a 1 | Escherichia coli IAI1 0.991 | Eubacterium rectale 0.967 | [1] 0.947 | Lactobacillus gasseri 1.11 | Lactobacillus paracasei 0.986 | Odoribacter splanchnicus 0.968 | [2] 0.982 | Parabacteroides merdae 0.988 | Roseburia intestinalis 0.901 | Streptococcus salivarius 0.979

CC(C)=CC1C(C(=O)OCN2C(=O)C3=C(CCCC3)C2=O)C1(C)C (configuration not stated)
inactive: Coprococcus comes 0.953 | Escherichia coli ED1a 0.995 | Escherichia coli IAI1 0.97 | Eubacterium rectale 0.938 | [1] 0.85 | Lactobacillus gasseri 0.993 | Lactobacillus paracasei 0.918 | Odoribacter splanchnicus 0.963 | [2] 0.935 | Parabacteroides merdae 0.972 | Roseburia intestinalis 0.988 | Streptococcus salivarius 1.01

CNC(=O)Oc1cccc(N=CN(C)C)c1.Cl
inactive: Coprococcus comes 1.04 | Escherichia coli ED1a 1 | Escherichia coli IAI1 1.05 | Eubacterium rectale 1.04 | [1] 1.07 | Lactobacillus gasseri 1.02 | Lactobacillus paracasei 1.04 | Odoribacter splanchnicus 1.02 | [2] 1.03 | Parabacteroides merdae 1.02 | Roseburia intestinalis 0.992 | Streptococcus salivarius 1.02

CC(C)(COCc1cccc(Oc2ccccc2)c1)c1ccc(OC(F)(F)Br)cc1
inactive: Coprococcus comes 0.961 | Escherichia coli ED1a 0.999 | Escherichia coli IAI1 0.995 | Eubacterium rectale 0.903 | [1] 0.939 | Lactobacillus gasseri 1.01 | Lactobacillus paracasei 1.05 | Odoribacter splanchnicus 0.988 | [2] 1.01 | Parabacteroides merdae 0.979 | Roseburia intestinalis 1.05 | Streptococcus salivarius 0.966

CC1(C)CN=C(NN=C(/C=C/c2ccc(C(F)(F)F)cc2)/C=C/c2ccc(C(F)(F)F)cc2)NC1
active: Roseburia intestinalis 0.391
inactive: Coprococcus comes 1 | Escherichia coli ED1a 0.992 | Escherichia coli IAI1 1.04 | Eubacterium rectale 1.04 | [1] 1.06 | Lactobacillus gasseri 0.935 | Lactobacillus paracasei 0.903 | Odoribacter splanchnicus 1.04 | [2] 1.06 | Parabacteroides merdae 0.989 | Streptococcus salivarius 1.1

CC(C)c1ccc(NC(=O)N(C)C)cc1
inactive: Coprococcus comes 0.979 | Escherichia coli ED1a 0.972 | Escherichia coli IAI1 0.97 | Eubacterium rectale 1.05 | [1] 1.07 | Lactobacillus gasseri 0.934 | Lactobacillus paracasei 0.98 | Odoribacter splanchnicus 1.12 | [2] 0.998 | Parabacteroides merdae 0.935 | Roseburia intestinalis 0.95 | Streptococcus salivarius 0.956

COc1nn(CSP(=S)(OC)OC)c(=O)s1
inactive: Coprococcus comes 1.06 | Escherichia coli ED1a 1 | Escherichia coli IAI1 1 | Eubacterium rectale 1.08 | [1] 1.01 | Lactobacillus gasseri 0.987 | Lactobacillus paracasei 1.01 | Odoribacter splanchnicus 1.08 | [2] 1 | Parabacteroides merdae 1.04 | Roseburia intestinalis 1.06 | Streptococcus salivarius 0.985

CC(C)NC(=O)N1CC(=O)N(c2cc(Cl)cc(Cl)c2)C1=O
inactive: Coprococcus comes 1.01 | Escherichia coli ED1a 1.03 | Escherichia coli IAI1 0.983 | Eubacterium rectale 0.995 | [1] 0.948 | Lactobacillus gasseri 1.09 | Lactobacillus paracasei 0.991 | Odoribacter splanchnicus 1 | [2] 0.979 | Parabacteroides merdae 1 | Roseburia intestinalis 1.07 | Streptococcus salivarius 1.05

CCN(Cc1ccc(Cl)nc1)/C(=C/[N+](=O)[O-])NC
inactive: Coprococcus comes 0.959 | Escherichia coli ED1a 1.04 | Escherichia coli IAI1 0.987 | Eubacterium rectale 0.948 | [1] 0.928 | Lactobacillus gasseri 0.966 | Lactobacillus paracasei 0.992 | Odoribacter splanchnicus 0.95 | [2] 1.04 | Parabacteroides merdae 0.989 | Roseburia intestinalis 1 | Streptococcus salivarius 1

CCOP(=S)(OCC)SCCS(=O)CC (configuration not stated)
inactive: Coprococcus comes 0.971 | Escherichia coli ED1a 0.985 | Escherichia coli IAI1 0.98 | Eubacterium rectale 1.11 | [1] 1.02 | Lactobacillus gasseri 0.941 | Lactobacillus paracasei 0.948 | Odoribacter splanchnicus 1.06 | [2] 1.01 | Parabacteroides merdae 1 | Roseburia intestinalis 0.965 | Streptococcus salivarius 0.973

COc1nc(C)nc(NC(=O)NS(=O)(=O)c2ccccc2CCC(F)(F)F)n1
inactive: Coprococcus comes 0.967 | Escherichia coli ED1a 0.997 | Escherichia coli IAI1 0.976 | Eubacterium rectale 0.954 | [1] 0.992 | Lactobacillus gasseri 1.06 | Lactobacillus paracasei 1 | Odoribacter splanchnicus 0.962 | [2] 1.01 | Parabacteroides merdae 1 | Roseburia intestinalis 0.98 | Streptococcus salivarius 0.989

CC(C)OC(=O)Nc1ccccc1
inactive: Coprococcus comes 1.03 | Escherichia coli ED1a 0.994 | Escherichia coli IAI1 1.01 | Eubacterium rectale 0.991 | [1] 1.02 | Lactobacillus gasseri 1.13 | Lactobacillus paracasei 1.04 | Odoribacter splanchnicus 0.962 | [2] 1.01 | Parabacteroides merdae 1 | Roseburia intestinalis 1.06 | Streptococcus salivarius 1.01
